DAX1 inh-1 – DAX1 (NR0B1) inhibitors on StAR promoter, primary screen, cell-based, luminescence, SF-1 (NR5A1), full-length DAX-1. HEK293T StAR-luciferase reporter, SF-1/DAX-1 repression relief. inhibition, % at 6.8 µM. AID 652010, 2013. hit rate 1.1% among 370,000;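 active = inhibition above the mean over all tested compounds plus 3 SD, cut at about 3.6% in these data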;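 also: 0% = DAX-1 cells with DMSO and 100% = cells lacking DAX-1 with DMSO; higher inhibition means more luminescence from relief of DAX-1 repression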
AHR activator – AHR activators, primary screen, cell-based, luminescence, luciferase reporter, human; Aryl hydrocarbon receptor (Homo sapiens), P35869; AHR-responsive luciferase reporter cells; activation, % at 5 µM; hit rate 2.5% among 320,000; AID 2796, 2010; in the data active = activation above about 47%;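 also: 0% = vehicle wells and 100% = reference agonist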
hgDAF12 agonist – H. glycines DAF-12 receptor agonists, primary screen, cell-based, luminescence, HEK293, GAL4 fusion, UAS-luciferase. HEK293 GAL4-hgDAF12 UAS-luciferase reporter, agonist luminescence; normalized to butyrate control. activation, % at 6.8 µM. hit rate 1.8% among 370,000. Nuclear hormone receptor DAF-12 (Heterodera glycines), GAL4 fusion;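 active = activation above a cutoff set at the mean of all screened compounds plus 3 SD, cut at about 10% in these data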;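 also: 0% = DMSO wells and 100% = sodium butyrate wells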
ssDAF12 agonist – S. stercoralis DAF-12 nuclear receptor activators, primary screen, cell-based, luminescence, HEK293, GRIP1 co-expression, lit1-tk-luc; Nuclear hormone receptor DAF-12 (Strongyloides stercoralis); HEK293 ssDAF-12/GRIP1 lit1-tk-luc reporter; % of 3 µM dafachronic acid response; activation, % at 6.8 µM; hit rate 1% among 370,000; AID 652126, 2013;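 active = activation above the mean over all tested compounds plus 3 SD, cut at about 0.9% in these data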;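 also: 0% = DMSO-only wells and 100% = 3 µM delta7-dafachronic acid wells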
hcDAF12 agonist – H. contortus DAF-12 nuclear receptor activators, primary screen, cell-based, luminescence, HEK293, lit1-tk-luc reporter; HEK293 hcDAF-12 lit1-tk-luc reporter; 0% DMSO, 100% Δ7-dafachronic acid; activation, % at 6.8 µM; hit rate 1.4% among 370,000; AID 652067, 2013;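 active = activation above the mean of all tested compounds plus 3 SD, cut at about 5.5% in these data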;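 also: 100% = response to 3 µM Δ7-dafachronic acid high control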
DAX1 inh-2 – DAX1 (NR0B1) inhibitors, primary screen, cell-based, HEK293, Gal4-DAX1, luciferase luminescence. HEK293 Gal4-DAX1 luciferase reporter. inhibition, % at 6.75 µM. hit rate 0.99% among 340,000;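 active = inhibition above the mean over all tested compounds plus 3 SD, cut at about 4.2% in these data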;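 also: 0% = DAX1-transfected cells with DMSO and 100% = empty-vector control cells with DMSO; inhibition shows as a rise in luminescence from relieved DAX1 repression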
Target sequence (P51843 207-470 limits assumed): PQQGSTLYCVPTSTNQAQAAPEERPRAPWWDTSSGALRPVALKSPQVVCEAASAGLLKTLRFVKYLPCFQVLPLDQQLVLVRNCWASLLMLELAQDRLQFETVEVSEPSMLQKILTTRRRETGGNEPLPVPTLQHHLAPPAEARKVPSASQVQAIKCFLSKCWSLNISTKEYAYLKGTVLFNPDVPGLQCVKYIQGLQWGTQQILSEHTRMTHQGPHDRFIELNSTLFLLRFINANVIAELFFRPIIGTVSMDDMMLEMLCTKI
Starred values were filed as active, the others as inactive; . = no result given. Hits are enriched below; roughly 5.7% of the tested compounds scored in any of these assays.

SMILES	DAX1 inh-1	AHR activator	hgDAF12 agonist	ssDAF12 agonist	hcDAF12 agonist	DAX1 inh-2
CCCCC(=O)NC(c1ccco1)c1c(O)ccc2ccccc12 (configuration not stated)	0	3	1	0	-2	-2
Cc1ccc(CSc2ncn(-c3ccccc3)n2)cc1	0	-3	1	-1	2	4.2*
CC(C)OC(=O)c1cccnc1SCc1cc(=O)n2ccccc2n1	0	55*	4	1	2	-1
COc1ccc(OC)c(-c2csc(NC(=O)C3=COCCO3)n2)c1	-1	50*	4	-1	1	-1
CN(C)c1ccc(/C=N/NC(=S)NCc2ccco2)cc1	1	37	3	-1	2	1
COCC(=O)Nc1c(C(=O)Nc2cccc(OC)c2)oc2ccccc12	0	70*	9	0	0	1
COc1cccc(-c2cc(C(=O)Nc3ccc([N+](=O)[O-])cn3)c3ccccc3n2)c1	-2	10	0	-1	0	0
CC(OC(=O)C1CCCCC1)c1nc2ccccc2[nH]1 (configuration not stated)	-2	-2	0	-2	0	0
COCc1nnc(NC(=O)c2ccc(Cl)cc2[N+](=O)[O-])s1	0	-2	-1	-1	-3	0
CC(=O)c1ccc(NS(=O)(=O)c2cccc(C)c2)cc1	1	4	12*	-1	1	3
O=C(C1CCCN1C(=O)c1cccs1)N1CCc2ccccc21 (configuration not stated)	0	18	1	0	6.0*	-1
CCN(CC)S(=O)(=O)c1ccc(C)c(NC(=O)COC(=O)CN2C(=O)NC(C)(C)C2=O)c1	0	1	-2	0.9*	0	1
Cc1cccc(/C=N/NC(=O)c2ccc3c(c2)OCCO3)c1O	0	-1	6	1.1*	4	-3
COc1ccccc1CNC(=O)C1CCC(CNc2c(N3CCCCC3)c(=O)c2=O)CC1 (configuration not stated)	-1	-2	-1	-2	-1	2
O=C1C=C(C2CCCCC2)C(=O)c2ccccc21	-2	.	-1	-1	2	2
Cc1ccc(NC(=O)CN(C)C(=O)CSc2n[nH]c(N)n2)cc1	-1	0	-2	-1	1	0
CCOc1ccccc1-c1nc(C(N)=O)c2[nH]c(=O)n(-c3ccc(F)cc3)c2n1	0	72*	0	-1	0	0
CC(C)C(=O)Nc1cc(-c2nc3ncccc3o2)ccc1Cl	0	18	-2	-1	-1	2
Cc1ccc(N(C(=O)CCC(=O)Nc2cc(C)on2)C(C(=O)NC2CCCC2)c2ccccc2)cc1 (configuration not stated)	0	4	1	-2	-2	0
CCN(CC(=O)Nc1ccc(OC)cc1)C(=O)c1cccc(S(=O)(=O)N2CCN(c3ccccc3)CC2)c1	-1	.	-4	-1	-1	-2
Cc1cc(Nc2c(C#N)c(N)nn2C)ccc1F	0	9	1	-2	-1	3
C/C(=C\c1ccccc1)C(=O)Nc1ccc(Cl)cn1	3	-1	12*	0	5.6*	1
CC(C)c1cccc(C(C)C)c1NC(=S)Nc1cccc(Cl)c1	0	2	2	-1	-1	5.7*
CCOc1ccc(NC(=O)c2cc([N+](=O)[O-])ccc2N2CCOCC2)cc1	0	74*	-1	-1	0	0
Cc1ccc(NC(=O)c2cc3ccccc3o2)cc1S(=O)(=O)N(C)C	1	.	11*	0	3	3
O=C(Nc1ccc2ccccc2c1)c1ccc(Cl)cc1Cl	2	-6	11*	0	5	0
c1cncc(-c2nc(NCc3cccs3)c3ccccc3n2)c1	-2	9	-1	-2	1	-1
